# GLP1R ag = agonists of human GLP-1 receptor. HEK293 GLP-1R CRE-luciferase, luminescence, 4-6 h; cells express a hypersensitive GLP-1R form. Potency, µM (highest dose often 45.6 µM), inactives show top-dose activation, most hits filed as activators. 0.007% of 380,000 active; note: % of control where 0% means no effect
# HEK293 tox = cytotoxicity in counter-screen for GLP-1R inverse agonists | HEK293 cAMP-luciferase reporter cells, luminescence, 24 h | Potency, µM (titrated, usually from 38.3 µM), inactives show at the top dose activity change, negative = inhibition, hits mostly inhibitors | 0.13% of 410,000 active | AID 624418;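 note: loss of luciferase light is scored as toxicity; % is set by controls: 0 for no effect and ±100 for the full control effect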
#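 Here, cytotoxicity is scored as loss of luminescence. The MLSMR collection was tested on cells seeded in medium containing 10% Nu serum, with a 24 hr compound exposure preceded by 12 hours of culture.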
# GLP-1R inv ag = acts as inverse agonist at human GLP-1 receptor; Potency, µM (highest dose often 38.3 µM), for the others: at the top dose activity change, negative = inhibition, most hits filed as inhibitors; HEK293 GLP-1R CRE-luciferase, luminescence, 24 h; GLP-1R form is constitutively active; AID 624417; 1.6% of 410,000 active; P43220; note: % is set by controls: 0 for no effect and ±100 for the full control effect; nearly all actives have a fitted effect of over 55% in size
#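 Stable HEK293 clone (constitutively active GLP-1R + cAMP-response luciferase); 200 cells/uL plated, 12 h pre-culture, compound 24 hr, 37 deg C/5% CO2; detection reagent 12 min RT; luminescence.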
# PTHR1 ag = agonists of human PTHR1 parathyroid hormone receptor. Q03431. 0.075% of 410,000 active. HEK293 GP2 PTHR1 cells, GloSensor cAMP luminescence, 1 h. AID 743266. Potency, µM (top dose mostly 115 µM), without a hit: top-dose activation, most hits filed as activators; note: nearly all actives have a fitted effect of over 55% in size
# Target sequence (Q03431 whole entry, looked up): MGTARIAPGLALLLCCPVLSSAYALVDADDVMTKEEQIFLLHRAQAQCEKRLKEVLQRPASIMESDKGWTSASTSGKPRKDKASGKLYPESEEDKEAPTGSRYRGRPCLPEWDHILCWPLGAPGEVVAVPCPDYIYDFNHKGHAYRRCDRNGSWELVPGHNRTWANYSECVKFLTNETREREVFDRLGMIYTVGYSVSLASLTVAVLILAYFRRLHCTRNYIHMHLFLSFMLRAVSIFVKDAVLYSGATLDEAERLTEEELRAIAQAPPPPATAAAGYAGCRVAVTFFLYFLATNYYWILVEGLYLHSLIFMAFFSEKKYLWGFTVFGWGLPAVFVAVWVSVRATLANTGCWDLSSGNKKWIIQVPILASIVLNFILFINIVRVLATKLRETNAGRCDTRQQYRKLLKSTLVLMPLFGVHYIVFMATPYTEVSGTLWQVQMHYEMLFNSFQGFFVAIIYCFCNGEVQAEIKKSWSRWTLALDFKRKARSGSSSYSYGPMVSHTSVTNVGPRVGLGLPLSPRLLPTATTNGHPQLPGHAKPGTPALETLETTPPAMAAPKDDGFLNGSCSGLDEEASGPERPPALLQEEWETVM
#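 HEK-293-derived GP2 cells expressing PTHR1 and a GloSensor cAMP reporter, 3,000/well, plated overnight, given luciferin plus IBMX (each 0.5 mM as added) for 1 h at 37 °C, then compound for 1 h at 37 °C. Luminescence was read after 15 min at room temperature.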
# Starred values were filed as active, the others as inactive; i = inactive; ? = inconclusive; nt = no result shown; [ ] = dose if it differs, or a comment. Sampled rows, rich in hits. Any-hit rate of the full collection: about 1.7%. Calls come from the whole dose curve; as a rule, active = well fitted curve in the direction sought with a large enough effect; inconclusive = small, poorly fitted or top-dose-only effect, or another doubt; inactive = no such curve, though single readings can be large; an effect the other way counts as inactive or inconclusive. Potency is the fitted concentration of half-maximal effect.
SMILES,GLP1R ag,HEK293 tox,GLP-1R inv ag,PTHR1 ag
COc1ccc(-c2cc(C(F)(F)F)nc(NCCc3ccccc3)n2)cc1,0%,25%,3.2µM*,i
CCCCCCCNC1=CC(=O)CC(c2ccccc2)C1 (configuration not stated),7%,-26%,11µM*,i
C[C@H]1CCC[C@]2(C)C[C@H]3OC(=O)C(CN4CCCCCC4)[C@H]3C=C12 (some centres not stated),-7%,?,11µM*,i
O=C(Nc1cccc(C(F)(F)F)c1)C1CCN(S(=O)(=O)c2cccc3nsnc23)CC1,-3%,-11%,?,-32%
Cn1c(CNc2ccc(Cl)cc2)nnc1SCc1ccccc1,2%,1%,-10%,-16%
Cc1[nH]n2c(=O)cc(-c3ccc(Cl)cc3)nc2c1-c1ccccc1,-16%,98%,2.8µM*,-32%
COc1cc2c(cc1OC)CN(c1ccc(F)cc1[N+](=O)[O-])CC2,?,-3%,56%,i
CCc1oc2ccccc2c1C(=O)c1cc(I)c(O)c(I)c1,-1%,nt,nt,nt
COc1cc(/C=C2\SC(=S)N(C(Cc3ccccc3)C(=O)O)C2=O)ccc1O (configuration not stated),-4%,10µM*,-4%,-10%
O=C(CCC1CCN(Cc2ccccc2)CC1)c1ccc2c(c1)NCCCC2,1%,nt,nt,nt
Cc1ccc(S(=O)(=O)N(Cc2ccccc2)c2ccccc2C(=O)Nc2ccccc2C(=O)NCc2ccco2)cc1,-5%,15%,5µM*,-48%
COc1cccc2c1C(=O)c1c(O)c3c(c(O)c1C2=O)C[C@@](O)(C(=O)CO)C[C@@H]3OC1CC(N)C(O)C(C)O1 (some centres not stated),-21%,?,4.5µM*,i
Cc1cccc(NC(=O)C2CCC(CNS(=O)(=O)c3ccc(Br)s3)CC2)c1 (configuration not stated),nt,0%,?,-19%
c1ccc(-c2csc3ncnc(NCc4ccccn4)c23)cc1,-2%,-6%,-6%,-64%
CCOC(=O)Cn1c(=O)n(CC2CCCO2)c2nc(-c3c(F)cccc3Cl)nc(C(N)=O)c21 (configuration not stated),-7%,-1%,18%,-1%
Cc1ccc(CNC(=S)Nc2ccc(NS(=O)(=O)c3ccc(C)cc3)cc2)cc1,0%,?,10µM*,-7%
Clc1ccc(CN2CCc3c([nH]c4ccccc34)C2)cc1Cl,-10%,?,4µM*,-2%
CCC(C(=O)Nc1cc(C)nn1-c1nc(C)cc(C)n1)c1ccccc1 (configuration not stated),19%,?,3.5µM*,i
COc1ccc(C(c2c(O)ccc3ccccc23)N2CCOCC2)c(OC)c1 (configuration not stated),1%,?,10µM*,-22%
CCCCC(=O)Nc1ccc(C)c(S(=O)(=O)N2CCCCCC2)c1,7%,-5%,?,-48%
CCCC1N=C2c3ccccc3N=C(SCC(=O)NCCc3ccc(Cl)cc3)N2C1=O (configuration not stated),nt,-3%,2%,i
C#CCN(C[C@@H]1[C@@H](OC(=O)NCC2CCCCC2)[C@@H](OC(=O)NCC2CCCCC2)Cn2c(=O)ccc(=O)n21)S(=O)(=O)c1ccc(C)cc1,-14%,?,2.5µM*,-85%
O=S1(=O)CCS(=O)(=O)C1c1ccccc1,-9%,?,11µM*,3%
CC(=O)c1sc(NC(=O)CCS(=O)(=O)c2ccc(C)cc2)nc1C,-9%,10µM*,?,-3%
COc1ccccc1N1CCN(C(=O)c2c(C)oc3ncn(C)c(=O)c23)CC1,nt,4%,-1%,-14%
SMILES,GLP1R ag,HEK293 tox,GLP-1R inv ag,PTHR1 ag
Cc1cc(C)n(-c2nc(NCCCO)c3c4c(sc3n2)CCCC4)n1,15%,?,?,-1%
Cc1ccnc(NC(=O)c2cc(-c3ccc(Cl)s3)nc3ccccc23)c1,6%,4%,7.9µM*,i
O=C(OCc1ccccc1Cl)c1ccc(-c2nnn(Cc3ccccc3)n2)cc1,nt,3%,6%,i
COC(=O)CCc1nc2cc(Cl)ccc2n(Cc2ccccc2)c1=O,24%,3%,?,-23%
O=C(C=Cc1ccccc1O)c1ccccc1O,6%,-16%,7.9µM*,-23%
O=C(Nc1ccc(F)cc1Cl)c1cnc(N2CCOCC2)c2ccccc12,nt,26%,19%,i
CCn1nc(NC(=O)C(C)(C)C)c2cc3cccc(C)c3nc21,6%,187%,10µM*,i
Cc1nnc(N2CCN(C(=O)Nc3cccc(C(F)(F)F)c3)CC2)c2nn(-c3ccccc3)c(C)c12,nt,-7%,-7%,i
CCN(C(=O)c1cccnc1)c1ccccc1,7%,28%,13%,-32%
Cc1ccc(Cn2c(CCNc3nc(-c4ccc(Cl)c([N+](=O)[O-])c4)cs3)nc3cc(Cl)c(Cl)cc32)cc1,-1%,-17%,?,-10%
Cc1cc(C)nc(-n2nc(C)cc2NC(=O)CNCc2ccccc2)n1,-14%,-1%,16%,i
CCC(Sc1nnc2c(n1)[nH]c1ccccc12)C(=O)Nc1ccccc1OC (configuration not stated),nt,-13%,19%,-22%
Cc1ccccc1NP1(=O)OCCCN1Cc1ccccc1Cl (configuration not stated),1%,-14%,?,i
CCOC(=O)C1CCN(C(=O)Cn2cnc3sc(C)c(S(=O)(=O)N4CCOCC4)c3c2=O)CC1,8%,0%,17%,i
COc1ccccc1C(c1c(N)n(C)c(=O)n(C)c1=O)C(C)[N+](=O)[O-] (configuration not stated),6%,-8%,-1%,i
COC(=O)C1=CN(Cc2ccc(OC)cc2)C=C(C(=O)OC)C1c1cc(OC)c(OC)c(OC)c1,5µM*,248%,?,i
CCOc1ccc(/C=C/C(=O)Nc2sc3c(c2C(=O)OC)C(C(=O)OC)CC3)cc1 (configuration not stated),nt,-6%,22%,-18%
COc1ccc2c(C)c(CC(=O)NCCc3ccc(Cl)cc3)c(=O)oc2c1C,nt,5%,9%,i
COc1cc(/C=N/N=C(N)N)ccc1OCc1ccc(Cl)cc1,-7%,-28%,?,-14%
Cc1ccc(CN(Cc2ccco2)C(=O)COc2c(C)cc(C)cc2C)cc1,nt,3%,2.8µM*,-45%
Cc1cc(C)nc(-n2nc(C)c(Br)c2Nc2ccc(Br)cc2)n1,1%,5.6µM*,?,0%
O=C(NCc1ccccc1)c1cccc(COc2ccc(Cl)cc2)c1,-2%,13%,?,-84%[57.5 µM]
O=[N+]([O-])c1ccc(CSc2ccc(S(=O)(=O)N3CCCCCC3)cn2)cc1,21%,33%,11µM*,-20%
COc1cccc(-n2c(SCc3ccc(F)cc3)nc3c([nH]c4ccccc43)c2=O)c1,4%,-15%,8.9µM*,i
